From PubChem BioAssay (NCATS)
Records with an inconclusive call do not appear. A call without a number means that no potency is given here. Activity calls are given as the source filed them. The call rests on the fitted dose curve; in most records, active means well fitted inhibition curve with a large enough effect in the signal ratio, with a control signal flat (not every such curve was filed as active); inconclusive means small, poorly fitted or top-dose-only effect, or effect the other way, or a change in a side signal; inactive means no such curve, though single readings can be large or run the other way; the % refers to the signal ratio.

Biological target: Peroxisome proliferator-activated receptor delta (Homo sapiens) (UniProt Q03181)
Assay: qHTS assay for small molecule antagonists of peroxisome proliferator-activated receptor delta signaling (AID 588535)
Conditions: HEK293T PPARd-UAS-bla, beta-lactamase FRET ratio, 18 h; series mostly up to 76.7 µM
Text: NIH Chemical Genomics Center [NCGC] U.S. Environmental Protection Agency [EPA] National Institutes of Environmental Health Sciences [NIEHS] National Toxicology Program [NTP] NCGC Assay Overview The Peroxisome proliferator-activated receptors (PPARs) are lipid-activated transcription factors of the nuclear receptor superfamily with three distinct subtypes namely PPAR alpha, PPAR delta (also called PPAR beta) and PPAR gamma. All these subtypes heterodimerizes with Retinoid X receptor (RXR) and have different physiological functions. […] This role of PPAR delta implicates the potential use of its ligands in the treatment of metabolic disorders.
NCGC Assay Protocol Summary Using a beta-lactamase reporter-gene under control Peroxisome Proliferator-Activated Receptor delta (PPAR-delta) response element, a cell-based assay [GeneBLAzer (PPAR-delta-UAS-bla assay developed by Invitrogen] was used to measure PPAR-delta ligands signaling. GeneBLAzer PPAR-delta-UAS-bla HEK293T cells were used with assay medium containing 2% charcoal/dextran FBS. The assay was performed in clear bottom black Greiner 1536-well plates. Library compounds were measured for their ability to inhibit the reporter gene activity. Compounds were screened in a titration series in 1536-well format. The fluorescence intensity (405 nm excitation, 460/530 nm emission) was measured using an EnVision plate reader. […] Concentration-response titration points for each compound were fitted to the Hill equation yielding concentrations of half-maximal inhibition (IC50) and maximal response (efficacy) values. qHTS protocol for PPAR-delta beta-lactamase assay in antagonist mode [Step] [Parameter] [Value] [Description] 1. Reagent; 5 uL; 4000 cells/well 2. Incubation; 37 C for 5 hrs 3. Compounds; 23 nL; 0.59 nM to 92 uM 4. […] Incubation; 37 C for 18 hrs 7. Detection reagent; 1 uL of CCF4-dye 8. Incubation; RT for 2 hrs 9. Detection; Fluorescence; Envision plate reader

Peroxisome proliferator-activated receptor delta (Homo sapiens), sequence (Q03181 whole entry, looked up): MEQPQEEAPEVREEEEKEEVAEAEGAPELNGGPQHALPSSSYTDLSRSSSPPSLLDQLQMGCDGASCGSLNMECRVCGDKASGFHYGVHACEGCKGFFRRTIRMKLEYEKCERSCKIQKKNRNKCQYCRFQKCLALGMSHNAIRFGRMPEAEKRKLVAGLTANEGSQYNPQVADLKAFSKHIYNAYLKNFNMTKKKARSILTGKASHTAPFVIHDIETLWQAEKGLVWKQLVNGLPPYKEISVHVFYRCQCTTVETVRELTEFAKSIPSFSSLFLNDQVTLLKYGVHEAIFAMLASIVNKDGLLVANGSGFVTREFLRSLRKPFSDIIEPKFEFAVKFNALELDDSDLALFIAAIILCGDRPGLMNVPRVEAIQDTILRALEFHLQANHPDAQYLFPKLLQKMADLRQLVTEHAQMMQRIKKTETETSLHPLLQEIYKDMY

| Compound | Potency |
| --- | --- |
| CC(=C/C=C/C(C)=C/C=C/C=C(C)/C=C/C=C(C)/C=C/C(=O)O)/C=C/C(=O)O | inactive |
| CCCCC(=O)N(C)C | inactive |
| C=C(C)C(=O)OCC(C)C | inactive |
| CCCCCO | inactive |
| NC(=O)c1ccccc1[N+](=O)[O-] | inactive |
| CC(C)=CCC/C(C)=C/C=O | inactive |
| CC(C)=C1CCC(C)CC1=O (stereo not given) | inactive |
| O=Nc1ccc(NO)cc1 | 12.6 µM (active) |
| CC/C=C/C#N | inactive |
| CC(=O)OCc1ccco1 | inactive |
| Nc1c(Cl)cc(Cl)cc1Cl | inactive |
| CCCCCCCN | inactive |
| NC(=O)/N=N/C(N)=O | inactive |
| Cc1ccccc1C(N)=O | inactive |
| CC(C)(C)c1ccc(OCC2CO2)cc1 (stereo not given) | inactive |
| CC(=O)C1(C)CC2=C(CCCC2(C)C)CC1C (stereo not given) | inactive |
| NC(=S)NNC(N)=S | inactive |
| Cc1ccc(C(C)(C)C)cc1 | inactive |
| CCCCC/C=C/C=C/C=O | inactive |
| C=CCCCCCCC=C | inactive |

| Compound | Potency |
| --- | --- |
| Cc1c(N)cccc1N | inactive |
| CCCCCCC=O | inactive |
| O=C(Cl)c1c(Cl)cccc1Cl | inactive |
| CC(=O)OC(C)C | inactive |
| Clc1ccc(Cl)c(Cl)c1Cl | inactive |
| Cc1ccc(C)c([N+](=O)[O-])c1 | inactive |
| c1ccc(Oc2ccccc2)cc1 | inactive |
| O=[N+]([O-])c1ccc(Cl)cc1Cl | inactive |
| CC(=O)CC(C)C | inactive |
| CCNc1ccccc1 | inactive |
| CC(=O)c1ccccn1 | inactive |
| CC(=O)c1ccc([N+](=O)[O-])cc1 | inactive |
| CCCOCC(C)OCC(C)O (stereo not given) | inactive |
| ICCc1ccccc1 | inactive |
| CC(=O)OCCC(C)C | inactive |
| Nc1ccccc1[N+](=O)[O-] | inactive |
| O=C1CCCCC1 | inactive |
| CCOC(C)(C)C | inactive |
| CCCCC(CC)COC(=O)CCCCC(=O)OCC(CC)CCCC (stereo not given) | inactive |
| O=[N+]([O-])c1ccc(CCO)cc1 | inactive |
